From PubChem BioAssay AID1159580 (chemical genetic matrix, 2015)
Values joined by “and” are separate entries in the source; they are usually repeats but may differ in a detail not shown here. Equal entries are not always repeated. About 2,000 (36%) of roughly 5,500 compounds were called active. Inconclusive results (about 18%) are left out. Cut-off read from the data, not from the text of the source: active = normalized growth mostly below about 0.91 (no sharp cut-off); inconclusive = no clear call, values can overlap the other calls; inactive = mostly above about 0.92. Some of the results follow.

Test: chemical genetic growth profiling, strain panel (AID 1159580);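 note: tested at 20 µM; growth read once vehicle control cultures reached saturation at 30 °C; 1 = growth at the plate median or of vehicle wells; lower values mean less growth of the strain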
Conditions: S. cerevisiae deletion strains, growth OD

Measured: normalized growth

CC1(C)NC(=O)N(c2ccc([N+](=O)[O-])c(C(F)(F)F)c2)C1=O
inactive: locus YAL013W, strain DEP1, active compounds read low 1.01 and 0.99 | locus YAL021C, strain ccr4, active compounds read low 1.02 | locus YAL026C, strain drs2, active compounds read low 0.983 | locus YAL030W, strain snc1, active compounds read low 0.99 | locus YAL040C, strain CLN3, active compounds read low 1.05 | locus YBL061C, strain skt5, active compounds read low 0.98 | locus YBR009C, strain hhf1, active compounds read low 0.982 | locus YBR021W, strain FUR4, active compounds read low 1.02 | locus YBR023C, strain chs3, active compounds read low 0.987 | locus YBR171W, strain sec66, active compounds read low 0.98 | locus YBR229C, strain ROT2, active compounds read low 1.01 | locus YBR231C, strain swc5, active compounds read low 0.989 | locus YBR279W, strain paf1, active compounds read low 0.994 | locus YCL011C, strain gbp2, active compounds read low 0.985 | locus YCL016C, strain dcc1, active compounds read low 0.986 | locus YCL029C, strain bik1, active compounds read low 0.967 | locus YCL061C, strain MRC1 (second series), active compounds read low 1 | locus YCL061C, strain MRC1, active compounds read low 0.976 | locus YCL069W, strain vba3, active compounds read low 0.98 | locus YCR088W, strain abp1, active compounds read low 0.982 | locus YDL005C, strain med2, active compounds read low 0.993 | locus YDL035C, strain GPR1, active compounds read low 1 | locus YDL040C, strain nat1, active compounds read low 0.984 | locus YDL074C, strain BRE1, active compounds read low 1.02 | locus YDL101C, strain DUN1, active compounds read low 1.01 | locus YDL134C, strain PPH21, active compounds read low 1.02 | locus YDL185W, strain tfp1, active compounds read low 0.977 | locus YDL192W, strain arf1, active compounds read low 0.983 | locus YDR001C, strain nth1, active compounds read low 0.985 | locus YDR069C, strain doa4, active compounds read low 0.99 | locus YDR101C, strain arx1, active compounds read low 0.982 | locus YDR137W, strain rgp1, active compounds read low 0.894 | locus YDR150W, strain NUM1, active compounds read low 1.03 | locus YDR159W, strain sac3, active compounds read low 0.985 | locus YDR162C, strain NBP2, active compounds read low 1 | locus YDR195W, strain ref2 0.975 | locus YDR297W, strain sur2, active compounds read low 0.99 | locus YDR318W, strain mcm21, active compounds read low 0.994 | locus YDR334W, strain swr1, active compounds read low 0.989 | locus YDR335W, strain msn5, active compounds read low 0.994 | locus YDR363W, strain ESC2, active compounds read low 0.975 | locus YDR388W, active compounds read low 0.983 | locus YDR392W, strain spt3, active compounds read low 0.998 | locus YDR502C, strain sam2, active compounds read low 0.984 | locus YEL003W, strain gim4, active compounds read low 0.985 | locus YEL037C, strain rad23, active compounds read low 0.988 | locus YEL061C, strain CIN8 (second series), active compounds read low 0.989 | locus YEL061C, strain CIN8, active compounds read low 0.999 | locus YER002W, strain NOP16, active compounds read low 0.996 | locus YER015W, strain faa2, active compounds read low 0.971 | locus YER016W, strain bim1, active compounds read low 0.983 | locus YER110C, active compounds read low 0.971 | locus YER111C, strain swi4, active compounds read low 0.985 | locus YER155C, strain BEM2 (second series), active compounds read low 0.987 | locus YER155C, strain BEM2, active compounds read low 0.996 | locus YER167W, strain BCK2, active compounds read low 1.01 | locus YFR010W, strain ubp6, active compounds read low 0.985 | locus YGL078C, strain dbp3, active compounds read low 0.986 | locus YGL086W, strain mad1, active compounds read low 0.992 | locus YGL167C, strain pmr1, active compounds read low 0.983 | locus YGL173C, strain kem1, active compounds read low 0.976 | locus YGL227W, strain vid30, active compounds read low 0.973 | locus YGL240W, strain doc1, active compounds read low 0.98 | locus YGL248W, strain PDE1, active compounds read low 1.01 | locus YGL253W, strain hxk2, active compounds read low 0.985 | locus YGR078C, strain PAC10, active compounds read low 1.01 and 0.981 | locus YGR135W, strain pre9, active compounds read low 0.98 | locus YGR229C, strain SMI1, active compounds read low 1.02 | locus YGR252W, strain gcn5, active compounds read low 0.978 | locus YHR013C, strain ard1, active compounds read low 0.97 | locus YHR027C, strain rpn1, active compounds read low 0.984 | locus YHR030C, strain SLT2, active compounds read low 1.01 and 0.984 | locus YHR079C, strain IRE1 (second series), active compounds read low 0.988 | locus YHR079C, strain IRE1, active compounds read low 1 | locus YHR094C, strain hxt1, active compounds read low 0.986 | locus YHR129C, strain ARP1, active compounds read low 1.01 | locus YHR142W, strain chs7, active compounds read low 0.986 | locus YHR200W, strain rpn10, active compounds read low 0.987 | locus YIL066C, strain RNR3, active compounds read low 1.02 | locus YIL073C, strain SPO22, active compounds read low 1 | locus YIL125W, strain kgd1, active compounds read low 0.986 | locus YIR030C, strain dcg1, active compounds read low 0.983 | locus YJL092W, strain hpr5, active compounds read low 0.978 | locus YJL095W, strain BCK1 (second series), active compounds read low 0.982 | locus YJL095W, strain BCK1, active compounds read low 0.991 and 1 | locus YJL115W, strain asf1, active compounds read low 0.992 | locus YJL129C, strain trk1, active compounds read low 0.991 | locus YJL134W, strain LCB3, active compounds read low 1.01 | locus YJL154C, strain vps35, active compounds read low 0.988 | locus YJL164C, strain tpk1, active compounds read low 0.985 | locus YJL166W, strain qcr8, active compounds read low 0.986 | locus YJL168C, strain set2, active compounds read low 0.987 | locus YJL187C, strain SWE1 (second series), active compounds read low 1.01 | locus YJL187C, strain SWE1, active compounds read low 0.981 | locus YJR043C, strain POL32, active compounds read low 1 | locus YJR066W, strain TOR1, active compounds read low 0.956
